Lassa entry inh: blocks Lassa virus binding to or entry into cells; Lassa virus pseudotype entry inhibition, cell reporter; Potency, µM (highest dose often 37.9 µM), for the others: at the highest dose activity change, negative = inhibition, actives largely listed as inhibitors; 1.2% of 300,000 active; AID 540256; calls by dose curve; tested in HEK293 cells; further: potency means the concentration at half of the fitted maximal effect; on the % scale 0 is the no-effect control and ±100 the full control effect; nearly all actives have a fitted effect of over 50% in size
Shiga inhibitor: blocks Shiga toxin action in Vero cells; 9.2% of 290,000 active; inhibition, % at 38.7 µM; Vero cells, Shiga toxin protein synthesis inhibition reporter; in the data active means inhibition mostly above about 28%, no sharp cut-off; inactive means mostly below about 43%; further: 0% is about no effect
Marburg entry inh: blocks Marburg virus binding to or entry into cells | Marburg virus pseudotyped entry inhibition, cell reporter | Potency, µM (highest dose often 37.8 µM), for the others: at the highest dose activity change, negative = inhibition, usual class: inhibitors | 1.8% of 300,000 active; calls by dose curve; tested in HEK293 cells; further: potency means the concentration at half of the fitted maximal effect; on the % scale 0 is the no-effect control and ±100 the full control effect
Cycloheximide cs: counter-screen hit for Shiga toxin inhibitors, cycloheximide; cell reporter, cycloheximide protein synthesis inhibition counterscreen; max response, %; 12% of 300,000 active; AID 2314; in the data active means max response mostly above about 13%, no sharp cut-off; inactive means mostly below about 14%; further: read at 38.3 µM for the half of the compounds with a filed dose; 0% is about no effect
Numbers without * were called inactive; [ ] = dose if it differs, or a comment. The list is not random: actives were taken first. Their share in the collection is about 12%.

How did c1ccc(C2Nc3ccccc3-c3nc4ccccc4n32)cc1 (centres undefined) do in these assays?
Lassa entry inh: inconclusive; Shiga inhibitor: 57; Marburg entry inh: inconclusive; Cycloheximide cs: 31*

Results for Cc1cccc(N2CCN(C(=O)CCCn3ncn4c(cc5occc54)c3=O)CC2)c1C ?
Lassa entry inh: -24%[46.1 µM]; Marburg entry inh: 6%[46.1 µM]

Results for Nc1ccc(Nc2nc(-c3ccncc3)cs2)cc1 ?
Lassa entry inh: inconclusive; Shiga inhibitor: 62; Marburg entry inh: inconclusive; Cycloheximide cs: 34*

What do the screens show for `O=C(CN1CCN(c2ccccc2)CC1)Nc1ccc2c(c1)OCCO2`?
Lassa entry inh: inconclusive; Shiga inhibitor: 15; Marburg entry inh: -7%; Cycloheximide cs: 15

How did COc1ccc2cc3cc(C(=O)NCc4ccc5c(c4)OCO5)oc3nc2c1 do in these assays?
Lassa entry inh: 0.82µM*; Shiga inhibitor: -1; Marburg entry inh: inconclusive; Cycloheximide cs: -2

Results for N/C(Cc1cccc2ccccc12)=N\OC(=O)c1cccs1 ?
Lassa entry inh: 3%; Shiga inhibitor: -2; Marburg entry inh: 4%; Cycloheximide cs: -2

How did COc1cccc(/C=N/NC(=O)CNC(=O)c2cccs2)c1O do in these assays?
Lassa entry inh: inconclusive; Shiga inhibitor: 46*; Marburg entry inh: inconclusive; Cycloheximide cs: 31*

How did N#CCc1nc(CSc2nc3ccccc3o2)cs1 do in these assays?
Lassa entry inh: 8%; Shiga inhibitor: 70*; Marburg entry inh: 16%; Cycloheximide cs: 25

What do the screens show for `Cc1ccc(-c2cc(C(=O)N/N=C/c3c[nH]c4ccccc34)n[nH]2)o1`?
Shiga inhibitor: -1; Marburg entry inh: -1%; Cycloheximide cs: 17*

What do the screens show for `COC(=O)c1ccccc1NC(=O)c1ccccc1OC`?
Lassa entry inh: -12%; Shiga inhibitor: 34; Marburg entry inh: -11%; Cycloheximide cs: -1

How did COc1ccc(Nc2nc(N)c([N+](=O)[O-])c(N3CCCC3)n2)cc1 do in these assays?
Shiga inhibitor: -9; Cycloheximide cs: 17*

How did C/C(=C\C(=O)N1CCc2ccccc21)C(=O)O do in these assays?
Lassa entry inh: 9%; Shiga inhibitor: -21; Marburg entry inh: inconclusive; Cycloheximide cs: -6

What do the screens show for `OCCc1ccc(-c2ccc(Cl)cc2)o1`?
Lassa entry inh: 1%; Shiga inhibitor: 108*; Marburg entry inh: 10%; Cycloheximide cs: 31*

Results for Cc1cc(C(=O)OCC(=O)NCCCN2CCCC2=O)c2ccccc2n1 ?
Lassa entry inh: 3%; Shiga inhibitor: -5; Marburg entry inh: -4%; Cycloheximide cs: -2

Results for C=C(C)CNC(=S)NNC(=O)CCn1c2ccc(Cl)cc2c2cc(Cl)ccc21 ?
Lassa entry inh: inconclusive; Shiga inhibitor: 11; Marburg entry inh: -15%; Cycloheximide cs: 0

Results for Cn1nccc1C(=O)OCC(=O)Nc1ccccc1 ?
Lassa entry inh: 5%[46.1 µM]; Shiga inhibitor: 27; Marburg entry inh: -5%[46.1 µM]; Cycloheximide cs: -5

How did COc1ccc2nc(NC(=O)CSc3nc4cccnc4n3C)sc2c1 do in these assays?
Lassa entry inh: inconclusive; Shiga inhibitor: -23; Marburg entry inh: inconclusive; Cycloheximide cs: 6

How did COC(=O)[C@@H]1[C@@H](C)N(CCc2cc(OC)c(OC)c(OC)c2)C(=O)N[C@H]1c1ccccc1 do in these assays?
Marburg entry inh: -31%[14.2 µM]

Results for CCn1cc(Br)c(C(=O)Nc2sc3c(c2C(N)=O)CCCC3)n1 ?
Lassa entry inh: inconclusive; Shiga inhibitor: -14; Marburg entry inh: inconclusive; Cycloheximide cs: -1

Results for O=C(Nc1ccc(Cl)cn1)c1ccc(COCC(F)(F)C(F)F)o1 ?
Lassa entry inh: inconclusive; Shiga inhibitor: 67*; Marburg entry inh: inconclusive; Cycloheximide cs: 18*

Results for Cc1cccc(NC2SC(=O)N(c3ccccc3)C2=O)c1 (centres undefined) ?
Lassa entry inh: inconclusive; Shiga inhibitor: 71*; Marburg entry inh: 10%; Cycloheximide cs: 53*

What do the screens show for `CCC(C)NC(=O)c1nc2c(nnn2Cc2ccccc2Cl)c(=O)[nH]1` (centres undefined)?
Lassa entry inh: 2%; Shiga inhibitor: 6; Marburg entry inh: 0%[46.1 µM]; Cycloheximide cs: -1

Results for CC1Cc2ccccc2N1C(=O)CN1C(=O)NC(C)(CCc2ccccc2)C1=O (centres undefined) ?
Lassa entry inh: -2%; Shiga inhibitor: -2; Marburg entry inh: 10%; Cycloheximide cs: 14*

Results for CC(C(=O)Nc1cccnc1)C1Sc2ccccc2NC1=O (centres undefined) ?
Shiga inhibitor: 28; Cycloheximide cs: 12

Results for Cc1ccc(C)c(-c2csc(-c3c(N)c(C(=O)c4ccc5c(c4)OCO5)n4ccccc34)n2)c1 ?
Lassa entry inh: -4%[46.1 µM]; Shiga inhibitor: 17; Marburg entry inh: inconclusive; Cycloheximide cs: 13

Results for Cc1ccc(CC(=O)Nc2ccc(Cl)cn2)cc1 ?
Shiga inhibitor: 70*; Cycloheximide cs: 41*

What do the screens show for `O=C1c2ccccc2S(=O)(=O)N1CC1CC(c2ccc(Cl)cc2)=NO1` (centres undefined)?
Lassa entry inh: -1%; Shiga inhibitor: 66*; Marburg entry inh: inconclusive; Cycloheximide cs: 61*

What do the screens show for `COc1ccc2[nH]cc(CCN(C)C)c2c1`?
Shiga inhibitor: -9; Marburg entry inh: inconclusive; Cycloheximide cs: -1

Results for C=CCn1c(SCC(=O)N(C)c2c(N)n(Cc3ccccc3)c(=O)[nH]c2=O)nnc1-c1ccccc1OC ?
Lassa entry inh: 3%; Shiga inhibitor: -14; Marburg entry inh: 31%; Cycloheximide cs: -4

What do the screens show for `COCCNc1nc(-c2cc(C)c(C)cc2C)cs1`?
Shiga inhibitor: 73*; Marburg entry inh: 0%[46.1 µM]; Cycloheximide cs: 20*

How did Cc1cc(C(=O)NC(=S)Nc2cccc(NC(=O)C(C)C)c2)ccc1[N+](=O)[O-] do in these assays?
Lassa entry inh: -1%; Shiga inhibitor: 10; Marburg entry inh: -6%; Cycloheximide cs: 36*

Results for CCOc1ccc2nc(NC(=O)Cn3c(C)csc3=O)sc2c1 ?
Lassa entry inh: -8%; Marburg entry inh: inconclusive

What do the screens show for `Cc1cc(NC(=O)c2cccc(S(=O)(=O)Nc3cccc(C(=O)O)c3)c2)no1`?
Lassa entry inh: -1%; Shiga inhibitor: 4; Marburg entry inh: 0%; Cycloheximide cs: 6

How did COc1ccc(OC)c(CCNC(=O)c2c(C)oc3ncn(CC(C)C)c(=O)c23)c1 do in these assays?
Lassa entry inh: -17%[46.1 µM]

How did Cc1c(Cl)ccc2c(C(=O)Nc3cc(C(C)(C)C)on3)cc(-c3ccccn3)nc12 do in these assays?
Lassa entry inh: -6%[46.1 µM]; Shiga inhibitor: -7; Marburg entry inh: -10%[46.1 µM]; Cycloheximide cs: 6

Results for O=C(Nc1ccc(Br)cn1)c1cccc2ccccc12 ?
Lassa entry inh: -20%; Marburg entry inh: -6%

What do the screens show for `Cc1ccc(S(=O)(=O)N(C)c2ccc(OCC(=O)Nc3nc4c(ccc5ccccc54)s3)cc2)cc1`?
Lassa entry inh: 2%; Shiga inhibitor: 2; Marburg entry inh: 1.4µM*; Cycloheximide cs: 2

Results for Cc1nc(Nc2ccc(C(=O)O)cc2)sc1-c1ccccc1 ?
Lassa entry inh: inconclusive; Shiga inhibitor: 84*; Marburg entry inh: inconclusive; Cycloheximide cs: 53*

What do the screens show for `Cc1cnc(NC(=O)C2CC=CCC2)s1` (centres undefined)?
Lassa entry inh: 4%; Shiga inhibitor: 45*; Marburg entry inh: 0%[46.1 µM]; Cycloheximide cs: 24*

What do the screens show for `COc1cccc(C(=O)Nc2ccccc2-c2nnc(-c3ccc(C(C)(C)C)cc3)o2)c1`?
Lassa entry inh: 21%[46.1 µM]; Marburg entry inh: -6%[46.1 µM]

How did Cc1nc(-c2ccc(S(=O)(=O)NCc3ccc(N(C)C)cc3)cc2)co1 do in these assays?
Lassa entry inh: -7%[46.1 µM]

Assay outcomes: PubChem BioAssay, National Center for Advancing Translational Sciences (NCATS)
